Hits are enriched below; roughly 5.8% of the tested compounds scored in any of these assays.
KB-V1 cytotox: KB-V1 MDR subline cytotoxicity; KB-V1 MDR cells viability, CellTiter-Glo, 72 h; Potency, µM (titrated, usually from 46.1 µM), actives largely listed as cytotoxic; actives 3.4% (n = 400,000); further: nearly all actives have a fitted effect of over 60% in size
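Compound-treated KB-V1 multidrug-resistant cells, 72 h, 37 degrees C; viability by CellTiter-Glo. Fitted qHTS curves give the values.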
MCF10A rerep: DNA re-replication induction in MCF 10a cells; actives 2.9% (n = 350,000); Potency, µM (highest dose often 46.1 µM), actives largely listed as activators; MCF 10A DNA re-replication, Hoechst nuclear intensity, 48 h; further: nearly all actives have a fitted effect of over 50% in size
PINK1 expr mod: PINK1 expression modulation. PINK1 immunofluorescence, high-content cytometry, 24 h. Potency, µM (series often up to 76.6 µM), hits mostly activators. actives 0.2% (n = 410,000). AID 624263; active means well fitted activation curve with a large enough effect; inconclusive means small, poorly fitted or top-dose-only effect; cell line not stated here; further: nearly all actives have a fitted effect of over 65% in size
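Readout is PINK1 immunofluorescence, quantified alongside mitochondrial, cell and nuclear markers by laser-scanning microplate cytometry. Cells from a stable line were exposed to compound titrations (5 concentrations) for 24 hours, with CCCP controls.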
12-LOX inh: ALOX12 (human) lipoxygenase inhibition; P18054; purified 12hLO, xylenol orange hydroperoxide absorbance; Potency, µM (top dose mostly 108 µM), most hits filed as inhibitors; actives 1.1% (n = 580,000); AID 1671190
Target sequence (P18054 whole entry, looked up): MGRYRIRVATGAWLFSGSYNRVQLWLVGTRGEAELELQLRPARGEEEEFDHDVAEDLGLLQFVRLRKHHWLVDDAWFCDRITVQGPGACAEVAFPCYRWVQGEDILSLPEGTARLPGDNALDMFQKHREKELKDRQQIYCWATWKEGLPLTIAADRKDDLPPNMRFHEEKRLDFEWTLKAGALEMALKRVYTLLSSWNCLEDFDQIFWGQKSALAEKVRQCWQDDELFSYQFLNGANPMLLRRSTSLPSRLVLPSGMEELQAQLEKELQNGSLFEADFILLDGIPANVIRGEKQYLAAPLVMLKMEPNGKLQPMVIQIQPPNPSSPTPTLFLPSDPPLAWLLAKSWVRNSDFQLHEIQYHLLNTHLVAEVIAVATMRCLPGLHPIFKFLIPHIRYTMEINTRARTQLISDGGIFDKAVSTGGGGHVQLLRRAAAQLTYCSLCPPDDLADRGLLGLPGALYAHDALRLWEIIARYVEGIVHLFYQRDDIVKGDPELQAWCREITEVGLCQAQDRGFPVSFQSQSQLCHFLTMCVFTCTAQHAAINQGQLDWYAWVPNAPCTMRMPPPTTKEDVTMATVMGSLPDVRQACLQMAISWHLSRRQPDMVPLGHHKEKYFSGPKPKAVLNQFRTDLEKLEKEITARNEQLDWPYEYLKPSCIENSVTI
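Hydroperoxide product was detected by ferrous iron/xylenol orange as the 573 to 405 nm absorbance ratio. Arachidonic acid at 40 uM (final) was turned over for 30 min at room temperature by 150 nM human 12hLO, pH 7.0 Hepes buffer, after 15 min compound preincubation.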
SW480 rereplic: induces DNA re-replication in SW480 colon adenocarcinoma cells; SW480 DNA re-replication, Hoechst DNA content imaging, 48 h; Potency, µM (highest dose often 46.1 µM), actives largely listed as activators; actives 1.8% (n = 340,000); AID 624297; further: nearly all actives have a fitted effect of over 55% in size
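Quantitative HTS format with DMSO vehicle controls; 48 hr drug incubation at 37 C, then 40 min Hoechst staining and scanning imager measurement at 405 nm excitation.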
KB-3-1 tox: kills parental KB-3-1 adenocarcinoma cells; KB-3-1 viability, CellTiter-Glo ATP luminescence, 72 h; Potency, µM (doses to about 46.1 µM), most hits filed as cytotoxic; actives 1.4% (n = 400,000); AID 1347075; further: nearly all actives have a fitted effect of over 60% in size
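KB-3-1 parental drug-naive adenocarcinoma cells in DMEM/10% FBS, incubated 72 h at 37 C with pin-transferred compounds across a concentration series. Viability by CellTiter-Glo luminescence; concentration-response curves fitted after normalization.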
Hits are given with their value; n = inactive; u = inconclusive; x = not tested or not shown; ! = not active in a repeat; [ ] = another dose, or the depositor's remark. Unless noted, the call rests on the fitted dose curve; in most records, active means well fitted curve in the direction sought with a large enough effect; inconclusive means small, poorly fitted or top-dose-only effect, or another doubt; inactive means no such curve, though single readings can be large; an effect the other way counts as inactive or inconclusive.

SMILES	KB-V1 cytotox	MCF10A rerep	PINK1 expr mod	12-LOX inh	SW480 rereplic	KB-3-1 tox
COc1cc(OC)c(NC(=O)c2cc3ccccc3cc2O)cc1Cl	u	21µM	u	n	n	u
CCOC(=O)NC1CCc2cc(OC)c(OC)c(OC)c2-c2ccc(SC)c(=O)cc21 (stereo unspecified)	0.231µM	u	n	u	0.0366µM	0.164µM
O=C(NCc1ccccc1)c1c(Cl)nc(Cl)c(Cl)c1Cl	n	18µM	n	n	6.5µM	16µM
COc1ccc(-n2nc([N+](=O)[O-])c(=NCc3ccco3)n2O)cc1	n	n	n	n	n	n
CCOc1ccc2c(c1)cc(C(=O)Nc1cccc(F)c1)n2C	x	x	x	n	x	x
Cc1ccc(NS(=O)(=O)c2cc(-c3cnc(C4CC4)o3)ccc2C)cc1Cl	u	x	n	u	x	u
CCC(C)NC(=O)c1ccccc1NC(=O)c1ccc(CSc2ccccc2)cc1 (stereo unspecified)	11.6µM	u	n	n	n	n
Cc1oc(-c2nc(C#N)c(NCc3cccnc3)o2)cc1S(=O)(=O)N1CCCCCC1	x	x	x	n	x	x
C=CCn1c(=N)c(C(=O)NCCCOC)cc2c(=O)n3ccccc3nc21	n	2.1µM	n	u	1.3µM	n
O=C(OCn1ncc(Br)c(Br)c1=O)c1ccc(F)cc1	5.17µM	4.61µM	n	x	4.11µM	3.26µM
COc1cccc(CN2CCC(Oc3ccc(-c4noc(C5CC5)n4)cc3)C2)c1 (stereo unspecified)	x	x	x	n	x	x
Cc1noc(C)c1S(=O)(=O)N1CCC(N(CCC(C)C)C2CCOCC2)CC1	x	x	x	n	x	x
Cc1ccc(-c2cnc(CCC(=O)Nc3cccc(F)c3)o2)cc1C	x	x	x	n	x	x
Cc1ccc(CNC(=O)[C@H](Cc2ccccc2)NC(=O)c2ccco2)n1C	x	x	x	n	x	x
CCOc1ccc(C(=O)COC(=O)Cc2n[nH]c(=O)c3ccccc23)cc1	4.6µM	1.6µM	n	n	2.6µM	4.1µM
CCCCCCCCN1C(=O)[C@H](CC(=O)NCc2ccccc2)C[C@@]2(C(=O)OC)CC(C)(C)CC=C12	18µM	x	x	n	x	u
COc1cc(SC)ccc1C(=O)Nc1ccc(Cl)cn1	13µM	n	n	n	n	u
Cc1nn(-c2ccccc2)c(C)c1CN1CCCCC12Cc1ccccc1CNC2=O (stereo unspecified)	x	x	x	n[6.33 µM]	x	x
COc1ccc(-c2c3c(=O)n(C)c(=O)n(C)c3c3n2-c2ccccc2NC3c2ccc(OC)cc2)cc1 (stereo unspecified)	n	x	n	u	x	n
COc1ccc2nc3c(cc2c1)c(NC(=O)CC(C)C)nn3CC(C)C	n	7.31µM	n	n	8.2µM	n
O=C1Nc2ccccc2N(C(=O)c2ccc3ccccc3c2)C1c1nc2ccccc2[nH]1 (stereo unspecified)	16µM	x	n	n	x	u
C/C=C/Cn1c(NCCO)nc2c1c(=O)[nH]c(=O)n2C	x	x	x	n	x	x
CCc1ccc(OCC(=O)N2c3ccccc3CCc3ccccc32)cc1	18.4µM	u	n	n	u	u
CN(C(=O)C(C)(C)C)[C@H]1C[C@H]2c3[nH]c4ccccc4c3CCN2C(=O)[C@H]1CO	n	x	n	u	x	n
Cc1nonc1CN(C)C(=O)CC(c1ccccc1)c1cccc(Cl)c1 (stereo unspecified)	x	x	x	n	x	x
SMILES	KB-V1 cytotox	MCF10A rerep	PINK1 expr mod	12-LOX inh	SW480 rereplic	KB-3-1 tox
COc1cccc2cc(-c3nnc(-c4ccccc4)o3)c(=O)oc12	n	n	n	n	u	n
Cc1ccc(Cl)c(NC(=O)CCl)c1Cl	n	n	n	n	n	23µM
COc1ccc(-c2cn3nc(SCC(=O)NC4CCCCC4)ccc3n2)cc1	n	3.7µM	n	n	8.2µM	n
Cc1cc2nc3n(c(=O)c2n1CC(=O)NCc1ccccc1F)CCCCC3	x	x	x	n	x	x
N#Cc1cccc(OCc2ccc(C#N)cc2F)c1	x	x	x	n	x	x
COc1cccc(C(=O)NCc2ccc3[nH]c(C)cc3c2)c1	n	u	n	n	n	n
CCOC(=O)CN1N=C(/C=C/c2ccccc2)CCC1=O	n	n	n	n	n	n
CC(C)(C)C(=O)N1CCN(c2ccc([N+](=O)[O-])c(NCc3cccnc3)c2)CC1	u	n	n	n	n	n
CCn1nc(C(=O)Nc2ccc(OCC(N)=O)cc2)c2ccccc2c1=O	x	x	x	n	x	x
COc1ccccc1CNS(=O)(=O)c1ccc(-n2cnnn2)c(C)c1	n	n	n	n	n	n
CCOc1ccc2[nH]c3c(NCCCOC)ncnc3c2c1	n	n	n	n	n	n
O=C(Nc1ccccc1F)c1cc(-c2ccco2)nc2ccccc12	n	n	n	u	n	n
CCCCCCCCCC(=O)OCC	x	x	x	n	x	x
O=c1cc(-c2ccccc2)n(S(=O)(=O)c2ccccc2)o1	n	n	n	10µM	n	n
O=C(NC1C[C@H]2CC[C@@H](C1)N2C(=O)c1ccco1)c1ccncc1 (stereo partly specified)	x	x	x	n	x	x
Fc1cccc(CSc2nnc(-c3c[nH]c4ccccc34)n2C2CC2)c1F	x	x	x	n	x	x
COc1ccc(F)cc1CSc1nnnn1-c1ccc(O)cc1	16.4µM	n	n	u	n	n
COc1ccc(C(=O)n2c(-c3ccco3)nc3ccccc32)cc1	u	8.91µM	n	n	18.4µM	u
CCCN1C(=O)c2cccc3c(N4CCCCC4)ccc(c23)C1=O	u	3.66µM	n	n	x	n
COc1ccc(N/C(N)=N/c2nc(C)cc(C)n2)cc1	n	x	n	n	x	n
Cc1nc2n(c1C(=O)Nc1cc(-c3ccc(F)cc3)[nH]n1)CCC(Nc1ccc(F)cc1)C2 (stereo unspecified)	x	x	x	n	x	x
CN(CC(=O)Nc1ccccc1Cl)CC(=O)N1CCC(Cc2ccccc2)CC1	x	x	x	n	x	x
Cc1[nH]nc(N=CC2=C(O)CC(C)(C)CC2=O)c1-c1ccc(Cl)cc1	21µM!	18µM!	n	n	u	n
Cc1ccccc1C(=O)N1CCC2(C1)C(=O)N(C)c1ccccc12 (stereo unspecified)	x	x	x	n	x	x
N#CC1=C(N)n2c(s/c(=C\c3ccco3)c2=O)=C(C#N)C1c1ccco1 (stereo unspecified)	n	u	n	13µM	n	u
SMILES	KB-V1 cytotox	MCF10A rerep	PINK1 expr mod	12-LOX inh	SW480 rereplic	KB-3-1 tox
Cc1ccc([N+](=O)[O-])cc1NC(=O)CN(C(=O)c1ccc(Cl)cc1)C1CCCCC1	23µM	n	n	n	n	u
O=C(Cc1sc(-c2ccccc2)nc1-c1ccccc1)Nc1ccccc1	n	u	n	n	n	n
COc1ccc2cc(C(=O)NCC(=O)Nc3c(C)cc(C)cc3C)c(C)nc2c1	x	x	x	n	x	x
CCOC(=O)C1=C(CN2CCCCC2)NC(=O)NC1c1ccc(OC)cc1 (stereo unspecified)	x	x	n	44.7µM	x	x
CCN1c2cc(C(=O)NC3CCCCCC3)ccc2C(=O)N2CCCCCC21 (stereo unspecified)	x	x	x	n	x	x
COc1cc(NCCCCC(C)N)c2nccc(C)c2c1 (stereo unspecified)	u	x	n	u	x	5.2µM
O=C(NN=Cc1cccc2ccccc12)C(=O)NN=Cc1cccc2ccccc12	n	2.3µM	n	n	u	u

Screens (PubChem)
